Assay outcomes deposited in PubChem by National Center for Advancing Translational Sciences (NCATS).
Most compounds without a hit are left out; they make up all but 12% or so of the library.
PLK1 PBD block – PLK1 (human) polo-box domain binding inhibition; P53350; Plk1 PBD binding of FITC phosphopeptide, fluorescence polarization; Potency, µM, for the others: max response, negative = inhibition, actives largely listed as inhibitors; hit rate 2.8% among 360,000; AID 720504; note: potency is the fitted concentration of half-maximal effect; series mostly up to about 57 µM; % is set by controls: 0 for no effect and ±100 for the full control effect; nearly all actives have a fitted effect of over 65% in size
BAZ2B inh – blocks human BAZ2B | AlphaScreen BAZ2B-H3K14Ac peptide displacement | Potency, µM (highest dose often 114 µM), for the others: top-dose activity change, negative = inhibition, hits mostly inhibitors | hit rate 4.4% among 360,000; note: potency is the fitted concentration of half-maximal effect; % is set by controls: 0 for no effect and ±100 for the full control effect; nearly all actives have a fitted effect of over 60% in size
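AlphaScreen displacement of biotin-H3(5-23)K14Ac peptide (50 nM final) from BAZ2B (50 nM final) in PBS pH 7.4, 0.01% Tween-20; complex preformed 30 min RT, then compounds (top 110 uM) 30 min RT, beads 20 min dark.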
JMJD2A Tudor – inhibitors of human JMJD2A Tudor domain; O75164; AlphaScreen JMJD2A-Tudor / H3K4me3 peptide binding; AID 504339; hit rate 4.4% among 390,000; Potency, µM (highest dose often 114 µM), for inactives: top-dose activity change, negative = inhibition, actives largely listed as inhibitors; note: potency is the fitted concentration of half-maximal effect; % is set by controls: 0 for no effect and ±100 for the full control effect; nearly all actives have a fitted effect of over 50% in size
HP1b binding inh – HP1-beta chromodomain-methylated histone interaction inhibition; P83916; AlphaScreen HP1-beta / biotin-H3K9me3 peptide binding; Potency, µM (top dose mostly 114 µM), for inactives: top-dose activity change, negative = inhibition, hits mostly inhibitors; hit rate 0.56% among 390,000; note: potency is the fitted concentration of half-maximal effect; nearly all actives have a fitted effect of over 70% in size
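Compound inhibition of the preformed complex between 50 nM HP1-beta and 50 nM biotinylated H3K9me3 peptide was read by AlphaScreen. Buffer was PBS pH 7.4 with 0.01% Tween-20. Incubations ran 30 min at room temperature, with 10 ug/mL donor/acceptor beads.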
G9a inh – blocks human histone lysine methyltransferase G9a; Potency, µM (doses to about 102 µM), inactives show at the top dose activity, negative = inhibition, usual class: inhibitors; Q96KQ7; G9a H3K9 monomethylation, AlphaScreen, 2 h; hit rate 8.8% among 350,000; note: potency is the fitted concentration of half-maximal effect; % is set by controls: 0 for no effect and ±100 for the full control effect; nearly all actives have a fitted effect of over 75% in size
Target sequence (Q96KQ7 913-1193 limits assumed): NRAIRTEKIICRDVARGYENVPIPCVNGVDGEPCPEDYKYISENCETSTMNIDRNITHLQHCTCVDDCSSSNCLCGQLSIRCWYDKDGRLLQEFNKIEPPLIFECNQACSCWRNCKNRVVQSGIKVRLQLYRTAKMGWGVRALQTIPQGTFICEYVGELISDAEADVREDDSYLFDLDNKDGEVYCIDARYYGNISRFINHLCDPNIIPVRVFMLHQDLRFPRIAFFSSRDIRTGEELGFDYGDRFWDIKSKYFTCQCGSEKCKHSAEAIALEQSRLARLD
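AlphaScreen read-out: biotin-H3K9 peptide (500 nM) methylation by 20 nM enzyme with 20 uM SAM, 2 h at room temperature after 15 min compound preincubation; anti-monomethyl H3K9 antibody plus donor/acceptor beads, 10 min dark.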
PI5P4K alpha inh – inhibitors of human PI5P4K alpha | P48426 | PI5P4Kalpha enzyme, ADP-Glo luminescence, 60 min; stronger effect = lower value | max response, % | hit rate 1.2% among 330,000 | AID 652105; active = max response of -50% or lower; inconclusive = between -30% and -50%; inactive = -30% or higher; note: value at the top dose of about 77 µM; % is set by controls: 0 for no effect and ±100 for the full control effect
Target sequence (P48426 whole entry, looked up): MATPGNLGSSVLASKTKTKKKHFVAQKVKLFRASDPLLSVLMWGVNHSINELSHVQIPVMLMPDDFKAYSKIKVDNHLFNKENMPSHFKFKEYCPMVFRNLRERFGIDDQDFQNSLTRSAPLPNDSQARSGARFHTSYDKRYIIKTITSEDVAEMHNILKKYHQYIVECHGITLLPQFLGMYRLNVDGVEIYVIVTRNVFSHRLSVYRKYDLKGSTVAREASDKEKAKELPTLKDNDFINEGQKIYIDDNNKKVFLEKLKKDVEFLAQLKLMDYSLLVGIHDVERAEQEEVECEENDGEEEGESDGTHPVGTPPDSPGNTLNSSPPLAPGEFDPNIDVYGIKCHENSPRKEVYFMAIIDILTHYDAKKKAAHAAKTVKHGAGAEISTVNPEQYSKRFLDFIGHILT
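Human PI5P4Kalpha with substrate in 0.038 M HEPES pH 7.4, 0.28 mM EGTA, 0.1% CHAPS, 5% DMSO; reaction started with 5 microM ATP (final), 60 min at room temperature. ADP formed read by ADP-Glo luminescence.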
Starred values were filed as active, the others as inactive; ? = inconclusive; / = no result given; ! = repeats disagree; [ ] = dose if it differs, or a comment. Unless noted, calls come from the whole dose curve; as a rule, active = well fitted curve in the direction sought with a large enough effect; inconclusive = small, poorly fitted or top-dose-only effect, or another doubt; inactive = no such curve, though single readings can be large; an effect the other way counts as inactive or inconclusive.

SMILES	PLK1 PBD block	BAZ2B inh	JMJD2A Tudor	HP1b binding inh	G9a inh	PI5P4K alpha inh
O=[N+]([O-])c1ccc(/C=N/N2CCN(Cc3ccccc3)CC2)cc1	2%	13µM*	45µM*	?	50µM*	7
CC1CCN(S(=O)(=O)c2cccc(-c3nnc(-c4cccnc4)o3)c2)CC1	15µM*	0%	28µM*	-10%	22%[59 µM]	-25
N#Cc1nc(COc2ccccc2)oc1N1CCCCCC1	1%	35µM*	?	?	45µM*	-3
O=c1c2ccccc2c(-c2cccc(C(F)(F)F)c2)nn1-c1ccccc1	4%	5%	39%	75%	81%	3
O=C(NCc1nnc(-c2cc3ccccc3[nH]2)o1)c1ccccc1	/	/	-20%	/	/	/
CCCCCCCCCCCCCCCCOC[C@H](COP(=O)([O-])OCC[N+](C)(C)C)OC(=O)NC	/	/	/	/	-18%[59 µM]	/
O=C(COC(=O)c1cncc(Br)c1)NCc1ccc(F)cc1	-7%	-1%	-11%	34%	-2%	-4
CN(C)CCCn1c(SCc2c(Cl)cccc2Cl)nnc1-c1ccncc1	-14%	71µM*	20µM*	?	10µM*	2
CC1CCCCC1NC(=O)CSc1nncn1N (stereo not given)	21µM*	-8%	-18%[11.4 µM]	?	5%[12.7 µM]	-4
COc1ccc(-n2ncc3c2CC(C)(C)CC3NC(=O)c2ccoc2C)cc1 (stereo not given)	-16%	?	-7%	8%	6%	-3
CN(C)c1ncc2nc(-c3ccc(F)cc3)c(=O)n(CCC#N)c2n1	/	/	/	/	1%[12.7 µM]	/
CC(=O)N1CCc2[nH]c3ccc(C)cc3c2C1	?	56µM*	-30%	1%	25%[2.33 µM]	0
O=c1c(-c2ccc(F)cc2)nc2cncnc2n1C1CC1	/	/	/	/	-20%[12.7 µM]	/
Cc1c(/C=C2\SC(=Nc3cccc(C(=O)O)c3)NC2=O)c2ccccc2n1C	-19%	-34%	-18%[11.4 µM]	0%	/	-79*
O=C(NNS(=O)(=O)c1ccccc1[N+](=O)[O-])c1cccc([N+](=O)[O-])c1	17µM*	-6%	10µM*	41%	-21%	-3
COC(=O)c1cccc(NC(=S)Nc2cc(Cl)ccc2OC)c1	?	-14%	-20%	?	/	-15
COCCn1c(C)cc(/C=C2/NC(=O)N(c3cccc(Cl)c3)C2=O)c1C	-4%	-37%	-24%	8%	50µM*	2
Cc1ccc(NC(=O)C2C3C=CC(O3)C2C(=O)O)c(C)c1 (stereo not given)	-18%	-2%	-10%	35%	40µM*	0
CNc1nc(C#N)nc(Nc2ccccc2)n1	/	/	-18%	/	/	/
O=C1CC(c2ccccc2)Sc2nc3ccccc3n21 (stereo not given)	-10%	11%	18%	60%	?	1
CC1CCCN(C(=S)Nc2ccc(Nc3ccccc3)cc2)C1 (stereo not given)	?	-38%	?	?	40µM*	4
Cc1cc(N2C(=O)C(O)=C(C(=O)c3cc4ccccc4o3)C2c2ccc(Br)cc2)no1 (stereo not given)	21µM*	?	?	-3%	1.6µM*	-67*
Cc1cc(C(C)(C)C)ccc1OCCN(C)C	-9%	28µM*	7.9µM*	?	8.9µM*	-8
CN(C(=O)Cn1nnc(-c2ccccc2)n1)C1CCS(=O)(=O)C1 (stereo not given)	-7%	-4%	-16%	13%	7%	5
CC(C(=O)O)N1C(=O)C2C3CC(C2C1=O)C1C(c2ccccc2)c2sc(=O)[nH]c2SC31 (stereo not given)	?	-4%	-28%	22%	-5%[59 µM]	7
SMILES	PLK1 PBD block	BAZ2B inh	JMJD2A Tudor	HP1b binding inh	G9a inh	PI5P4K alpha inh
Fc1ccc(Nc2ccnc(-c3ccc4c(c3)OCO4)n2)cc1	/	/	/	/	-1%[0.501 µM]	/
Cc1cccc(N2N=C(C(=O)N3Cc4ccccc4CC3C(N)=O)CCC2=O)c1 (stereo not given)	0%	/	-11%	44%	/	-9
CCN1C(=O)/C(=C\c2ccco2)C(C(=O)OC)=C1C	-3%	?	?	-14%	?	-3
CCOc1ccc(OCCOc2ccc(/C=C/C(=O)O)cc2OCC)cc1	-6%	-2%	-7%	6%	?	4
CCc1nnc(N2C(=N)SCC2=O)s1	-12%	79µM*	28µM*	-2%	28µM*	-4
CN(C)CCCNC(=O)N1c2ccccc2Sc2ccccc21	-18%	0%	-13%	21%	-10%	5
COc1cc(/C=C2/C(=N)N3C=CSC3=NC2=O)ccc1OCCCOc1c(C)cccc1C	-4%	1%	1%	14%	24%[12.7 µM]	/
O=c1[nH]c(S)nc2sc3c(c12)CCCC3	?	?	25µM*	0%	1µM*	?
Cc1nn(-c2ccccc2)c(OC(=O)c2ccccc2)c1S(=O)(=O)c1ccccc1	/	-19%	-30%	-1%	?	/
CSc1ccc(-c2nc3cnccn3c2Nc2ccc3c(c2)OCO3)cc1	-6%	11µM*	?	45µM*	45µM*	2
O=C(c1nn2c(C(F)(F)F)cc(-c3ccc(F)cc3)nc2c1Cl)N1CCOCC1	27µM*	/	-20%[11.4 µM]	-14%	42%[59 µM]	5
Nc1ncnc2c1ncn2[C@H]1O[C@@H](CSCC[C@@H](N)C(=O)O)[C@H](O)[C@@H]1O	/	/	/	/	21%[59 µM]	/
CCOc1ccc(-c2cc3nc(C4CCN(C(=O)OC(C)(C)C)CC4)c(C(=O)Nc4ccc(C)c(F)c4)cn3n2)cc1	/	-10%	-4%	45%	11%[59 µM]	/
O=C(c1ccc([N+](=O)[O-])cc1)n1nc(-c2ccccc2)nc1NCc1ccccc1	-8%	-26%	?	?	/	1
Cc1csc(NC(=O)Cc2coc3cc(C)c(C(C)C)cc23)n1	-5%	?	-32%	15%	45µM*	15
COc1ccc(CN(C)CC(O)COc2ccc(-c3ccccc3)cc2)cc1OC (stereo not given)	-16%	79µM*	35µM*	50µM*	40µM*	9
CC(=O)Nc1ccc(SCC(=O)NCC2(N3CCCCC3)CCCCC2)cc1	12µM*	/	-9%	33%	/	-6
COc1ccc2sc(N(CCCN(C)C)C(=O)c3ccc(C(=O)c4ccccc4)cc3)nc2c1	-13%	?	50µM*	-31%	45µM*	4
CC1CC=C2C(C#N)=C(N)C(C#N)(C#N)C(c3cccs3)C2C1 (stereo not given)	27µM*	3%	-17%	46%	40µM*	-24
CC1CCCC(C)N1C(=O)COC(=O)/C=C/c1ccc(Br)o1 (stereo not given)	?	/	20µM*	?	/	?
Cc1cc(OCCN2CCOCC2)ccc1[N+](=O)[O-]	-13%	50µM*	0.71µM*	?	7.9µM*	0
O=C(COC(=O)c1cc(Cl)ccc1O)NCCNC(=O)COC(=O)c1cc(Cl)ccc1O	-4%	10%	-12%	9%	40µM*	-8
